Source: PubChem BioAssay (EPA / NIEHS)
Records with an inconclusive call do not appear. Activity calls are given as the source filed them. The calls were made as follows: active = hit-call score of the fitted dose curve at least 0.9, where 1 is the maximum; inconclusive = response in the unintended direction; inactive = score below 0.9.

read-out: Cytochrome P450 2C19 (Homo sapiens) (UniProt P33261); assay: CLD_CYP2C19_24hr: CellzDirect (CLD) Gene Expression Assay for xenobiotic metabolism (CYP2C19) at 24 hours (AID 2283687);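 also: activity means mRNA induction above DMSO vehicle baseline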
Experimental: CLD_24hr is a cell-based, multiplexed-readout assay that uses hepatocyte, a human liver primary cell, with measurements taken at 24 hours after chemical dosing in a 96-well plate.CLD_CYP2C19_24hr is one of 16 assay component(s) measured or calculated from the CLD_24hr assay. It is designed to make measurements of mRNA induction, a form of inducible reporter, as detected with chemiluminescence signals by Quantitative Nuclease Protection Assay (qNPA) technology.Data from the assay component CLD_CYP2C19_24hr was analyzed at the endpoint, CLD_CYP2C19_24hr, in the positive analysis fitting direction relative to DMSO as the negative control and baseline of activity. Using a type of inducible reporter, gain-of-signal activity can be used to understand changes in the reporter gene as they relate to the gene CYP2C19. Furthermore, this assay endpoint can be referred to as a primary readout. To generalize the intended target to other relatable targets, this assay endpoint is annotated to the cyp intended target family, where subfamily is xenobiotic metabolism.
Human hepatocyte cultures were treated daily for two consecutive days with fresh dosing solutions containing appropriate concentrations of the 320 ToxCast chemicals (chemical identities were blinded to CellzDirect and other ToxCast collaborators), vehicle control (0.2% DMSO), and positive control inducers as summarized in Table 1. Due to the large number of treatment groups and chemicals examined, the ToxCast chemicals were divided into two groups (spanning two independent cultures of hepatocytes from separate donor preparations (Hu778: ToxCast plates 1 and 2; Hu776: ToxCast plates 3 and 4). Each preparation of human hepatocyte cultures was treated with respective vehicle control, medium only control, set of six positive controls/reference chemicals for the five hepatic receptor pathways, and a subset of eight of the ToxCast chemicals (indoxacarb, pyrithiobac-sodium, norflurazon, cyhalofop-butyl, methomyl, thiram, acetochlor, and propiconazole). These replicate data, coupled with internal replicates designed within the blinded ToxCast chemical library, provided additional data to evaluate interindividual differences between hepatocyte preparations and their potential impact on chemical profiles.Cell morphology and integrity were evaluated using phase-contrast microscopy as an indicator of hepatocyte cell health (Tyson & Green, 1987). Cultures for each treatment group (i.e., media, vehicle [0.2% DMSO], positive control inducers [multiple concentrations], and the ToxCast chemicals [multiple concentrations]) were observed and cell morphology was assessed relative to vehicle control cultures at each harvest time point (0, 6, 24, or 48 h). […] Images were evaluated at the conclusion of the study to assess changes in cell integrity and account for the effects of chemical exposure on uncharacteristic changes in concentration-dependent gene expression profiles. The results from these determinations of apparent cytotoxicity were annotated (yes/no) alongside the corresponding qNPA data for reference.At the conclusion of each treatment period, hepatocyte cultures (96-well) were washed with 1 volume of HBSS, lysed by addition of 25 ul ArrayPlate lysis buffer (HTG, Tucson, AZ), and 70 ul/well of Denaturation Oil, denatured by incubation at 95C for 10 min, and frozen at approximately -70C until analysis by nuclease protection assay (qNPA) (Roberts et al., 2007). For qNPA analysis, cell lysates were thawed at 50C for approximately 30 min, qNPA probes were added, and samples were incubated at 95C for 10 min to begin the detection process by denaturing the target RNA, dissociating the duplexes and secondary structure hybridization. At the conclusion of the hybridization period, S1 nuclease reagent was added to each sample to digest all nonprotected nucleotides at 50C for 60-90 min. […]

Cytochrome P450 2C19 (Homo sapiens), sequence (P33261 whole entry, looked up): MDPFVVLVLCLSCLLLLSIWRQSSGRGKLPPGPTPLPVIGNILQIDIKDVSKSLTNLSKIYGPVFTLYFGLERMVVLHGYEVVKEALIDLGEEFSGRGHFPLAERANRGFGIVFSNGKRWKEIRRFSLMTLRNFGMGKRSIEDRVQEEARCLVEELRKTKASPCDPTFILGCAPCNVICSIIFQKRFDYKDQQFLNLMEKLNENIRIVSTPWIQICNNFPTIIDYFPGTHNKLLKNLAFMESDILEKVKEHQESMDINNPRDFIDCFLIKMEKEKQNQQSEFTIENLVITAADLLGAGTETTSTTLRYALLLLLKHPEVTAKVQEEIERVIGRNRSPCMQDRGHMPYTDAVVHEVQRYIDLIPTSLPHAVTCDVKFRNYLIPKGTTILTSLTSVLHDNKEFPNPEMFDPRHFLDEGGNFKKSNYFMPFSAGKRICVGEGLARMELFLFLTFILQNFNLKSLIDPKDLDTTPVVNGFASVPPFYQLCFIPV

SMILES	outcome
CC(C)(C)c1ccc(CSc2cnn(C(C)(C)C)c(=O)c2Cl)cc1	inactive
CCCCC(CC)COC(=O)c1ccccc1C(=O)OCC(CC)CCCC (centres undefined)	inactive
COc1nc(C)nc(NC(=O)NS(=O)(=O)c2ccccc2Cl)n1	inactive
COP(N)(=O)SC (centres undefined)	inactive
COC(=O)N(OC)c1ccccc1COc1ccn(-c2ccc(Cl)cc2)n1	inactive
Cc1cc(Cl)ccc1OCC(=O)O	inactive
CCON=C(CC)C1=C(O)CC(c2c(C)cc(C)cc2C)CC1=O (centres undefined)	inactive
CCOC(=O)CC(SP(=S)(OC)OC)C(=O)OCC (centres undefined)	inactive
COc1cnc(OC)n2nc(NS(=O)(=O)c3c(OCC(F)F)cccc3C(F)(F)F)nc12	inactive
O=C(O)c1nc(Cl)ccc1Cl	inactive
O=C(O)COc1nc(Cl)c(Cl)cc1Cl	inactive
COP(=S)(OC)Oc1nc(Cl)c(Cl)cc1Cl	inactive
COC(=O)C(C)Oc1ccc(Oc2ccc(Cl)cc2Cl)cc1 (centres undefined)	inactive
CCOC(=O)C(Cl)Cc1cc(-n2nc(C)n(C(F)F)c2=O)c(F)cc1Cl (centres undefined)	inactive
CC(C)C1(C)N=C(c2nc3ccccc3cc2C(=O)O)NC1=O (centres undefined)	inactive
COc1nc(NC(C)C)nc(NC(C)C)n1	inactive
CCNc1nc(Cl)nc(NC(C)C)n1	inactive
Oc1ccccc1-c1ccccc1	inactive
COC(=O)c1ccccc1C(=O)OC	inactive
CCCCNC(=O)n1c(NC(=O)OC)nc2ccccc21	inactive
CS/C(C)=N/OC(=O)N(C)SN(C)C(=O)O/N=C(\C)SC	inactive
N#CC(CCc1ccc(Cl)cc1)(Cn1cncn1)c1ccccc1 (centres undefined)	inactive
CO/C=C(/C(=O)OC)c1ccccc1Oc1cc(Oc2ccccc2C#N)ncn1	inactive
CC(Oc1ccc(Cl)cc1Cl)C(=O)O (centres undefined)	inactive
CNC(=O)ON=CC(C)(C)SC	inactive
CC1COC(Cn2cncn2)(c2ccc(Oc3ccc(Cl)cc3)cc2Cl)O1 (centres undefined)	inactive
C=CC1(C)OC(=O)N(c2cc(Cl)cc(Cl)c2)C1=O (centres undefined)	inactive
COc1nc(C)nc(NC(=O)NS(=O)(=O)c2ccccc2CCC(F)(F)F)n1	inactive
CCCCNC(=O)OCC#CI	inactive
